This passage reports inhibition results from ChEMBL document CHEMBL1961873, “Compounds: GSK PKIS; Assays: Nanosyn kinase panel” (2012).

Chain of MAP kinase-interacting serine/threonine-protein kinase 2 (Homo sapiens) (Q9HBH9 whole entry, looked up): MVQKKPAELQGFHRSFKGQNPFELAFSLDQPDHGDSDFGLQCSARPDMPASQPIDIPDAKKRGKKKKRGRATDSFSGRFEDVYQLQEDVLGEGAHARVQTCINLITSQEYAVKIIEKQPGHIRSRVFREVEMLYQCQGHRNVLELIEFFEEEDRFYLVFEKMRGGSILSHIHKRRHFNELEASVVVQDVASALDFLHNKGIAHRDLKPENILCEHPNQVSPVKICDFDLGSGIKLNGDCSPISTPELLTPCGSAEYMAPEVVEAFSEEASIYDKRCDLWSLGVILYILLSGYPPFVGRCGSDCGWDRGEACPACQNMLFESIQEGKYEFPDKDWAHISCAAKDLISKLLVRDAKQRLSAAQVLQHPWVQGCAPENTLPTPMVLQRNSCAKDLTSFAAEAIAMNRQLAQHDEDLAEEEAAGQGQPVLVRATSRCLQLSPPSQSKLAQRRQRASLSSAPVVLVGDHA

The test addresses MAP kinase-interacting serine/threonine-protein kinase 2 (Homo sapiens) (UniProt Q9HBH9). As to conditions: at 1 µM.
Consider `CCS(=O)(=O)c1ccc(OC)c(Nc2ncc(-c3cccc(-c4ccccc4F)c3)o2)c1`, for which the inhibition stood at 3.99%.

Turning to `C/C(Nc1ccc(S(N)(=O)=O)cc1)=C1/C(=O)Nc2ccccc21`, the inhibition is 3.41%.

As to `CN(C)CCOc1ccc(-c2cc(-c3ccc4c(c3)CCC4=NO)c(-c3ccncc3)o2)cc1`, the inhibition stood at 2.71%.

For `CCc1cccc(CC)c1/C=C/c1cncc(C(=O)NC)c1`, the inhibition was 1.79%.

For `COc1ccc2cc(-c3c(-c4ccncc4)nc(-c4ccc(S(C)(=O)=O)cc4C)n3C)ccc2c1`, the inhibition came out at 3.34%.

`CCS(=O)(=O)c1ccc(OC)c(Nc2ncc(-c3ccccc3Cl)o2)c1`: the inhibition turned out to be 7.7%.

In the case of `COc1cc2ncn(-c3cc(OCCc4ccccc4)c(C(N)=O)s3)c2cc1OC`, the inhibition came out at 12.8%.

`CN1CCN(CCCNc2nc3ccc(Oc4ccc(NC(=O)Nc5cc(C(F)(F)F)ccc5F)cc4)cc3[nH]2)CC1`: the inhibition came to 9.51%.

For `Cc1ccc(NC(=O)c2ccoc2)cc1-c1ccc(C(=O)NCC2CC2)cc1`, the inhibition is 2.22%.

With `COc1ccc2cc(-c3c(-c4ccncc4)nc(-c4ccc([S+](C)[O-])cc4C)n3C)ccc2c1` (centres undefined), the inhibition was determined as 3.96%.

Consider `O=C(NCC1CC1)c1ccc(-c2cccc(C(=O)NC3CC3)c2)cc1`, for which the inhibition was 0.04%.

For `O=C(Nc1n[nH]c2cc(-c3cc(F)ccc3F)ccc12)C1CC1`, the inhibition was 2.16%.

Regarding `COc1cc(N2CCN(C(C)C)CC2)ccc1Nc1nc(Nc2ccc(F)cc2C(=O)NC[C@@H](O)CO)c2cc[nH]c2n1`, the inhibition turned out to be 5.28%.

As to `NC(=O)c1cc(-c2ccncc2)cc(-c2ccccc2)c1N`, the inhibition turned out to be 6.55%.

Regarding `Fc1ccc(-c2ncn(C3CCNCC3)c2-c2ccnc(Oc3ccc4c(c3)OCO4)n2)cc1`, the inhibition stood at 6.88%.

As to `FC(F)(F)c1cccc(Nc2nccc(-c3cnn4nc(-c5ccccc5)ccc34)n2)c1`, the inhibition was found to be 4.37%.

Consider `COc1cc2ncn(-c3cc(OCc4ccccc4C(F)(F)F)c(C(C)=O)s3)c2cc1OC`, for which the inhibition stood at 4.93%.

As for `Fc1ccc(-c2ncn(CCCN3CCOCC3)c2-c2ccncc2)cc1`, the inhibition was -0.24%.

Consider `NS(=O)(=O)c1ccc(Nc2cc(-c3ccc(O)c(F)c3)n[nH]2)cc1`, for which the inhibition is 7.33%.

For the compound `CN(C)CCCNc1nccc(-c2c(-c3ccc(F)cc3)nn3cc(C(F)(F)F)ccc23)n1`, the inhibition is 6.51%.

Turning to `Fc1ccc(-c2c(-c3ccncc3)nc3n2CCS3)cc1`, the inhibition stood at 6.79%.

As to `O=C(Nc1n[nH]c2nc(-c3ccco3)ccc12)C1CC1`, the inhibition turned out to be 4.01%.

In the case of `C[C@@H](Oc1cc(-n2cnc3ccc(OCC4CCN(C)CC4)cc32)sc1C(N)=O)c1ccccc1Cl`, the inhibition amounted to 5.86%.

In the case of `c1ccc(-c2n[nH]cc2-c2ccnc(-c3ccc(OCCN4CCOCC4)cc3)c2)nc1`, the inhibition came to 2.02%.

On to `O=C1Nc2ccccc2/C1=C/Nc1ccc(-n2cncn2)cc1`, for which the inhibition is 8.07%.

With `c1ccc(Oc2ccc(Nc3ncc(-c4ccccc4)o3)cc2)cc1`, the inhibition is 2.44%.

As for `CCN(CC)Cc1ccc(Nc2nccc(-c3cnn4ncccc34)n2)cc1`, the inhibition came out at 8.84%.

As to `Cc1ccc(C(=O)NC(C)C)cc1-c1ccc(C(=O)NCC2CC2)cc1`, the inhibition was 1.12%.

Turning to `COc1cc2ncn(-c3cc(OCc4cccs4)c(C(N)=O)s3)c2cc1OC`, the inhibition came out at 13%.

As to `O=C(Nc1ccc(Oc2ccc3[nH]c(NC(=O)c4ccccc4)nc3c2)cc1)Nc1cc(C(F)(F)F)ccc1F`, the inhibition came to 22.1%.

On to `COc1ccc(-c2ccc3c(NC(=O)C4CC4)n[nH]c3n2)cc1`, for which the inhibition came out at 5.48%.

As to `COc1cc(Nc2ncc3c(C)nc(-c4cccc(C(F)(F)F)c4)n3n2)cc(OC)c1OC`, the inhibition was determined as 6%.

For the compound `Fc1ccc(-c2ncn(C3CCNCC3)c2-c2ccnc(Oc3ccc(F)c(F)c3)n2)cc1`, the inhibition amounted to 1.04%.

For the compound `NS(=O)(=O)c1ccc(N/N=C2\C(=O)Nc3ccc(C(=O)NCCCn4ccnc4)cc32)cc1`, the inhibition was 14.2%.
